According to PubChem BioAssay (NCI):
“And” between values parts separate entries of the source, which are not always exact repeats. Identical values can stand only once. Compounds without any hit were thinned out: in the full panel of roughly 79,000, 15% have a hit. The source made the active and inactive calls. No stated cut-off is given here; in the data, active means growth inhibition above about 70%; inactive means the rest.

Tests used:
[1] = NCI Yeast Anticancer Drug Screen. Data for the rad50 strain (AID 155);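 further: 0% = growth of vehicle-only cultures of the same strain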; settings: S. cerevisiae rad50 strain growth inhibition; at 50.0 µM; hits give high values
In short: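 Compounds were tested on a yeast strain with an engineered DNA damage repair alteration; the reported value is growth inhibition normalised to vehicle treatment.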

[2] = NCI Yeast Anticancer Drug Screen. Data for the mec2-1 strain (AID 157); settings: S. cerevisiae mec2-1 strain, at 50.0 µM, hits give high values
In short: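 Yeast mec2-1 mutant treated with compound. Readout: growth inhibition vs vehicle controls.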

[3] = NCI Yeast Anticancer Drug Screen. Data for the sgs1 mgt1 strain (AID 161);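 further: 0% = growth of cultures given vehicle only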; settings: S. cerevisiae sgs1 mgt1 strain, at 50.0 µM, hits give high values
In short: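 Inhibition of yeast growth, normalised to vehicle-treated controls, is reported for a strain bearing genetic alterations in DNA damage repair.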

[4] = NCI Yeast Anticancer Drug Screen. Data for the cln2 rad14 strain (AID 165);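 further: 0% = growth equal to vehicle treated cultures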; settings: S. cerevisiae cln2 rad14 strain, at 50.0 µM, hits give high values
In short: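 cln2 rad14 yeast strain; compound exposure; growth inhibition read vs vehicle controls.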

[5] = NCI Yeast Anticancer Drug Screen. Data for the bub3 strain (AID 167); settings: S. cerevisiae bub3 mutant strain, at 50.0 µM, hits give high values
In short: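 Growth of a checkpoint-deficient yeast mutant is measured after compound exposure. Values represent inhibition relative to vehicle.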

[6] = NCI Yeast Anticancer Drug Screen. Data for the mlh1 rad18 strain (AID 175); settings: S. cerevisiae mlh1 rad18 strain growth inhibition; at 50.0 µM; hits give high values
In short: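 Yeast w/ defined DNA-repair lesions; compound exposure; growth vs vehicle controls → % inhibition.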

Measured: growth inhibition

ClCCN(CCCl)c1ccc(N=Cc2ccccc2)cc1
inactive: [1] 24.9% | [2] 17% | [3] 7.35% | [4] 4.3% | [5] 19.4% | [6] 44.6%

CC(=O)c1ccc(N2CCNCC2)cc1
inactive: [1] -27.6% | [2] -49.8% | [3] -3.95% | [4] 16.6% | [5] -14.2% | [6] -22.1%

C=CCc1cc(-c2cc(CC=C)c(O)c(CN(CCCl)CCCl)c2)cc(CN(CCCl)CCCl)c1O
inactive: [1] 41.5% | [2] 49.8% | [3] 47.1% | [4] 43.1% | [5] 60% | [6] 44.1%

C=CCC1(/C(=C\CC)CCC)C(=O)NC(=O)NC1=O
inactive: [1] 15.1% | [2] -0.3% | [3] 1.75% | [4] -32% | [5] -0.2% | [6] 12.3%

CC1CN1c1nc(N2CC2C)nc(N2CC2C)n1 (stereo not given)
inactive: [1] -6.8% | [2] 13.6% | [3] -2.65% | [4] -1.85% | [5] -19.2% | [6] -11.1%

C=C[CH2][Sn]([CH3])([CH3])[CH2]C=C
inactive: [1] 11.1% | [2] 4.35% | [3] 2.75% | [4] -19.4% | [5] -12.6% | [6] 4.75%

CC(=O)Nc1nccs1.CC(=O)Nc1nccs1.[Cl][Pt][Cl]
inactive: [1] 9% | [2] 5.25% | [3] 8.8% | [4] -1.55% | [5] -1.45% | [6] 5.1%

O=C(Cc1c[nH]c2ccccc12)N/N=C\c1ccc(N(CCCl)CCCl)cc1
inactive: [1] 22.4% | [2] -10.3% | [3] 11.8% | [4] 31.9% | [5] -5.65% | [6] 4.55%

CCOP(=O)(OCC)Oc1ccc([N+](=O)[O-])c(CC)c1
inactive: [1] -2.55% | [2] -3.55% | [3] -0.3% | [4] 3.5% | [5] 18.5% | [6] -8.25%

O=C(CN1CC1)NCCCCCCCNC(=O)CN1CC1
inactive: [1] -13.4% | [2] 3.5% | [3] 1.6% | [4] 8.15% | [5] -4.15% | [6] 25.4%

CCCCOP(=S)(Nc1ccccc1)OCCCC
active: [1] 91% | [3] 81.8% | [5] 73.5% | [6] 82.2%
inactive: [2] 40.7% | [4] 42%

CC(C)(O)C1=CC23CC(C)(C(=O)O)C4CCCCC4(C)C2CC1OO3 (stereo not given)
inactive: [1] 21.4% | [2] -7.3% | [3] 32% | [4] 11.4% | [5] -10.3% | [6] 25.4%

[N-]=[N+]=Nc1cc(=O)oc2ccccc12
inactive: [1] 25.6% | [2] 10.2% | [3] -8.25% | [4] 13.6% | [5] 0.9% | [6] 1.1%

CN(C)c1ccc(N=Nc2c([O-])ccc3ccccc23)cc1.[C-]#[O+].[C-]#[O+].[Ir]
inactive: [1] -7.05% | [2] -14.2% | [3] -30.2% | [4] 34% | [5] -10.2% | [6] -4.7%

CCNP(=S)(OCC)OCC
inactive: [1] -9.2% | [2] 3.15% | [3] 5.05% | [4] -3.9% | [5] -2.7% | [6] -4%

CCC(CO)N=Cc1ccccc1O.CCC(CO)N=Cc1ccccc1O.[Ni] (stereo not given)
inactive: [1] 40% | [2] 1.3% | [3] 31.9% | [4] -44.1% | [5] 8.7% | [6] 25.5%

CC(C)CC(N)C(=O)O (stereo not given)
inactive: [1] -6% and -19.2% | [2] -4.8% and 9.15% | [3] -3.25% and -31.2% | [4] -11.1% and -34% | [5] 5.7% and -8.45% | [6] 6.15% and -40.9%

COc1ccccc1N
inactive: [1] -2.9% | [2] 1.25% | [3] 4.3% | [4] -8.05% | [5] -9.45% | [6] -17.4%

CC1(C)SC2C(NC(=O)Cc3ccccc3)C(=O)N2C1C(=O)O (stereo not given)
inactive: [1] 1.45% | [2] -16.6% | [3] -22.4% | [4] -97.3% | [5] -36.1% | [6] -9.6%

C[n+]1ccccc1-c1ccc[n+](CCCC[n+]2cccc(-c3cccc[n+]3C)c2)c1
inactive: [1] -8.5% | [2] -1.8% | [3] -7.5% | [4] -25.6% | [5] -8.65% | [6] 20%

CCCCCCNC(=O)CCl
inactive: [1] 6.5% | [2] -9.85% | [3] 15.3% | [4] -14.6% | [5] 7.45% | [6] -9.15%

CCCN(CCC)C(=O)CCl
inactive: [1] -4.55% | [2] 5.2% | [3] 5.85% | [4] 3.3% | [5] -4.55% | [6] 9.4%

CCOc1ccc2c(N/N=C/c3ccc(N(CCCl)CCCl)cc3)cc(C)nc2c1
active: [1] 96.3% | [2] 97.6% | [3] 97.3% | [4] 97.8% | [5] 95.7% | [6] 96.3%

COP(=O)(CC(=O)CCCCC1OCCO1)OC
inactive: [1] 2.25% | [2] 0% | [3] 1.3% | [4] -22.8% | [5] -5.3% | [6] -4.85%

COc1c2c(nc3ccccc13)-c1cc3c(c(=O)n1C2)COC(=O)C3(O)CC(=O)N1CCOCC1 (stereo not given)
inactive: [1] 9.5% | [2] -4.25% | [3] 0.2% | [4] 52.5% | [5] -6.5% | [6] 6.35%

COc1ccccc1N=Nc1cccc[c]1[Hg][Cl]
active: [1] 98.2% | [2] 99% | [3] 98.7% | [4] 98.7% | [5] 98% | [6] 98.3%

CCC1(C(C)c2ccccc2)C(=O)NC(=O)NC1=O (stereo not given)
inactive: [1] 0% | [2] 6.1% | [3] 1.8% | [4] 46.1% | [5] 16.6% | [6] -3.55%

O=[As](O)(c1cccc(Cl)c1)C1CCCCC1O (stereo not given)
inactive: [1] 1.05% | [2] -0.35% | [3] 5.3% | [4] -1.95% | [5] 25.2% | [6] 34.4%

C(=C/P(c1ccccc1)c1ccccc1)/P(c1ccccc1)c1ccccc1
inactive: [1] 4.05% | [2] 8.95% | [3] 1.9% | [4] -18.4% | [5] 2.75% | [6] 2.7%

Cc1nc2ccc(Br)cc2c(=O)n1-c1ccc(N)cc1
inactive: [1] -25.9% | [2] -2.4% | [3] -28.1% | [4] 16.2% | [5] -8.2% | [6] 5.8%

CCC(C)CC(C)N (stereo not given)
inactive: [1] 0.6% | [2] 2.7% | [3] 14.5% | [4] 2.65% | [5] -2.45% | [6] 9.15%

C/C(=C\COc1ccc2ccc(=O)oc2c1)C1=CC(=O)C(C)(C)O1
inactive: [1] -2.65% | [2] -17.2% | [3] 18.9% | [4] 9.85% | [5] -14.8% | [6] 12.2%

CN1C(=O)NC(C)(c2cccc(N(CCCl)CCCl)c2)C1=O (stereo not given)
inactive: [1] 5.5% | [2] 24.2% | [3] 10.8% | [4] 8.2% | [5] -13.9% | [6] 27.6%

COc1cc2c(cc1O)N=C[C@@H]1CCC(O)N1C2=O (mixture of isomers)
inactive: [1] 19.6% | [2] 16.3% | [3] 19.2% | [4] 58.8% | [5] -2.2% | [6] 3.9%

C[C@]12C=CC(=O)C=C1CC[C@@H]1[C@@H]2C(=O)C[C@]2(C)C(=O)CC[C@@H]12
inactive: [1] -11.4% | [2] -19.1% | [3] 2.05% | [4] -1.85% | [5] -4.4% | [6] 4.95%

O=[N+]([O-])C1CC/C(=N/O)c2nonc21 (stereo not given)
inactive: [1] 0.3% | [2] 9.5% | [3] 18.5% | [4] 19.6% | [5] 5.3% | [6] 18.6%

CC(C)c1cc2c(cc1O)C1(C)CCCC(C)(C)C1CC2=O (stereo not given)
inactive: [1] 27.4% | [2] 32.3% | [3] 19.9% | [4] 22.4% | [5] 27.9% | [6] 34.6%

CCC[CH2][Sn]([CH3])([CH3])[CH2]CC[N+](C)(C)C
inactive: [1] 21.3% | [2] 5.55% | [3] 16.9% | [4] 45% | [5] 10.8% | [6] 13.5%

CN1C2CCC1CC(OC(=O)C1CCC(C(=O)OC3CC4CCC(C3)N4C)(c3ccccc3)c3ccccc31)C2 (stereo not given)
inactive: [1] -45% | [2] -23.9% | [3] -35.3% | [4] -29.9% | [5] -34.4% | [6] -36.7%

CN(C(=O)Oc1ccccc1)c1ccc(S(=O)(=O)F)cc1
active: [1] 97.8% | [2] 98.7% | [3] 98.8% | [4] 96.4% | [5] 98.5% | [6] 98.7%
